Hits are enriched below; roughly 1.6% of the tested compounds scored in any of these assays.
KCNQ2 pot: enhances the rat KCNQ2 potassium channel. O88943. CHO-K1 KCNQ2, FluxOR thallium flux fluorescence; stronger effect = higher value. B-score at 10 µM. 310,000 tested, 0.54% active. AID 2239;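 active means fluorescence ratio B-score at least 3 SD of library B-scores, with initial fluorescence B-score within 3 of them, cut at about 5.3 in these data; same plate scores as AID 2156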;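 further: B-score of peak minus minimum over baseline fluorescence ratio after K+ and Tl+ stimulus; positive B-score means potentiation of KCNQ2 with more thallium influx and brighter signal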
Target sequence (O88943 whole entry, looked up): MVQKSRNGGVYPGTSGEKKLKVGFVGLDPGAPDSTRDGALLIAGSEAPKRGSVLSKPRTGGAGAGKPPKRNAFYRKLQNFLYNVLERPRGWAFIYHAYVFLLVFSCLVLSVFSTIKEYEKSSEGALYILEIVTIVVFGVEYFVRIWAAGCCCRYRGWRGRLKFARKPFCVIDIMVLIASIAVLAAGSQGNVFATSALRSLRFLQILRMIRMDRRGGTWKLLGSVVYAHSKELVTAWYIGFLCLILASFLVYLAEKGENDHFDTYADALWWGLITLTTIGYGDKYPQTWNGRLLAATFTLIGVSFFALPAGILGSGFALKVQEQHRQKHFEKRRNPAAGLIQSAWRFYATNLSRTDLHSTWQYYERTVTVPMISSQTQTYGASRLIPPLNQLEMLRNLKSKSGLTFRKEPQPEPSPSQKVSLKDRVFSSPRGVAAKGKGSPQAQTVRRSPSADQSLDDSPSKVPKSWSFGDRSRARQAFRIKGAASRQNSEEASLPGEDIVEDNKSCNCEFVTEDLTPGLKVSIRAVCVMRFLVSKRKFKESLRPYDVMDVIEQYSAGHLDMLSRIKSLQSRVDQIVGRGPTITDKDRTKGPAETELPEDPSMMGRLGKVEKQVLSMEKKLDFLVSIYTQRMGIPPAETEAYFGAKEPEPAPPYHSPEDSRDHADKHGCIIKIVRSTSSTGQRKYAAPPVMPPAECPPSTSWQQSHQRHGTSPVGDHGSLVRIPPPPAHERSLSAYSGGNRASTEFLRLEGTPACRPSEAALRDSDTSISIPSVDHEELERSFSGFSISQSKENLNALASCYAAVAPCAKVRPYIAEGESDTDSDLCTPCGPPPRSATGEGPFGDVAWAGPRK
KCNQ2 block: KCNQ2 (rat) channel inhibition; B-score at 10 µM; 310,000 tested, 1.1% active; AID 2156; O88943; CHO-K1 KCNQ2, FluxOR thallium flux, 20 min; stronger effect = lower value;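 active means fluorescence ratio B-score at most minus 3 library SDs, with starting brightness B-score within 2 library SDs, cut at about -5.5 in these data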
Numbers without * were called inactive; i = inactive; nt = not tested or not shown.

SMILES | KCNQ2 pot | KCNQ2 block
O=C(CSc1ccccn1)Nc1ccc(Cl)cn1 | nt | i
Cc1cccc(NC(=O)CCCCCN2C(=O)[C@@H]3Cc4ccccc4CN3C2=O)c1 | nt | i
O=C(COCc1cc(-c2ccc3c(c2)OCO3)on1)Nc1cccnc1Cl | nt | i
C=CC[C@@H]1C=C[C@H](O/N=C/c2ccc(C(=O)N3[C@H](c4ccc(C)cc4)[C@@H](C)CC[C@H]3C(=O)OC)cc2)[C@@H](CO)O1 | -6.1 | -6.1*
Cc1cc(C)c2sc(N(CCCN(C)C)C(=O)c3ccc(S(=O)(=O)N4CCCc5ccccc54)cc3)nc2c1 | -7.7 | -7.7*
Cc1ccc(C(=O)Nn2c(C)nc3ccccc3c2=O)cc1C | 1.6 | i
COC(=O)c1cccc(NC(=S)Nc2ccccc2Cl)c1 | 0.44 | i
Cc1ccc(Cl)cc1N1CCN(C(=S)NCCc2ccccc2)CC1 | -5.8 | -5.8*
O=C(Cn1nnc(-c2ccccc2)n1)Nc1cccc(S(=O)(=O)N2CCCC2)c1 | 2.8 | i
CCOc1cc(CNCCN2CCOCC2)ccc1OCc1ccccc1Cl | nt | i
Cc1ccc(S(=O)(=O)Nc2csc(C)c2C(=O)O)cc1 | nt | i
O=C(O)CCS(=O)(=O)c1nc(-c2cccs2)cc(C(F)(F)F)n1 | nt | i
COc1ccc(OC)c(N(CC(=O)NCCSCc2ccc(C)cc2)S(C)(=O)=O)c1 | 1.2 | i
CSc1nnc(-c2sccc2OCc2ccccc2)n1C | nt | i
Cc1ccc(-c2nn(-c3ccccc3)cc2C(=O)O)o1 | nt | i
O=S(=O)(Nc1ccc(S(=O)(=O)Nc2ncccn2)cc1)c1ccc(Cl)cc1 | 0.49 | i
C/C(N)=C(/C#N)C(=O)COC(=O)CC1CCCC1 | nt | i
C/C(=N\NC(=O)C(O)c1ccccc1)c1ccc(Br)s1 (centres undefined) | 1 | i
O=C(Nc1ccccc1C(=O)NC(Cc1ccccc1)C(=O)NC1CCCCC1)c1ccccc1 (centres undefined) | -7.2 | -7.2*
COc1cc(SC)ccc1C(=O)Nc1cccc(C2OCCCO2)c1 | nt | i
CCC(c1nnnn1C(C)(C)C)N(Cc1cccs1)Cc1cc2cc(C)c(C)cc2n2nnnc12 (centres undefined) | -5.9 | -5.9*
Cc1ccc(CNC(=O)CNS(=O)(=O)c2ccc(Br)s2)cc1 | nt | i
COc1ccccc1NS(=O)(=O)c1cccc(C(=O)N/N=C(\C)c2ccc3c(c2)OCCO3)c1 | 3.7 | i
Cc1ccccc1NC(=O)c1c(C)nc(SCC(=O)OCc2ccccc2)c(C#N)c1-c1ccc(F)cc1 | -7 | -7*
COC(=O)CCC(=O)N1CCCC(CO)(Cc2ccccc2C)C1 (centres undefined) | 0.29 | i
SMILES | KCNQ2 pot | KCNQ2 block
CCOC(=O)c1cc(C(C)(C)C)oc1CNC(=O)c1c(C)oc2c1CCCC2 | -6.1 | -6.1*
COC(=O)c1ccc(CNC(=O)c2c3c(nc4ccccc24)CCN(Cc2ccccc2)C3)cc1 | -6.2 | -6.2*
CN(C)C1(CNC(=O)c2cccc(S(=O)(=O)Nc3ccc(Br)cc3)c2)CCCCC1 | nt | i
O=C1C(Cl)=C(NS(=O)(=O)c2ccc([N+](=O)[O-])cc2)C(=O)c2ccccc21 | -6 | -6*
COc1ccc(COC(=O)C2=C(C)NC(=O)NC2c2ccc(OC)cc2)cc1 (centres undefined) | nt | i
Cc1ccc2c(C)c(C(=O)NCCN3CCCC(O)C3)oc2c1C (centres undefined) | 0.72 | i
CC(NC1CCCC1)c1ccccc1 (centres undefined) | 0.98 | i
CC(C)(C)SCCNC(=O)c1ccc(CN2CCc3ccccc3C2)cc1 | nt | i
CO/C=C\C=C/c1nnn(-c2ccc(Cl)cc2)n1 | -6.9 | -6.9*
O=C(Cc1ccc([N+](=O)[O-])cc1)N/N=C/c1ccc([N+](=O)[O-])o1 | nt | i
CCNC(=O)c1ccccc1SCc1ccccc1 | -7.4 | -7.4*
O=C(CCCCCNC(=O)N1CCn2c1nc1ccccc12)NCc1ccccc1 | nt | i
O=C(CCn1c(=S)oc2ccccc21)NCCC1=CCCCC1 | nt | i
Fc1ccc2nc(Nc3nc4c(F)cc(F)cc4s3)sc2c1 | 4.9 | i
Cc1ccc(-n2nc3c(=O)n(C(C)C(=O)NCCCc4ccccc4)nc(C)c3c2C)cc1 (centres undefined) | nt | i
Cc1ccc(-c2cc(C(=O)N3CCN(c4ccc(F)cc4)CC3)c3ccccc3n2)o1 | -6 | -6*
CCOC(=O)CSc1ncc(OC)c(Sc2ccc(Cl)cc2)n1 | nt | i
COc1ccccc1OCC(=O)N/N=C1\CCc2ccccc21 | -5.6 | -5.6*
Cn1c(=O)c2c(nc(SCCN3CCOCC3)n2C)n(C)c1=O | nt | i
Cc1cc(C)cc(NC(=O)c2ccc(Cn3nc(C)c(Cl)c3C)o2)c1 | nt | i
CCN(CC(=O)NCc1ccc(F)cc1)C(=O)/C=C/c1cc(OC)ccc1OC | nt | i
COc1cc([N+](=O)[O-])ccc1NC(=S)NNC(=O)CCC(=O)Nc1ccccc1Cl | 0.92 | i
CCOC(=O)C(=CNc1ccc(OC)cc1[N+](=O)[O-])C(=O)OCC | nt | i
Oc1cccc(Nc2nc(NCC3CCCO3)c3ccccc3n2)c1 (centres undefined) | nt | i
CC(=O)NC(CC(=O)NCc1ccncc1)c1ccccc1 (centres undefined) | 1.2 | i
SMILES | KCNQ2 pot | KCNQ2 block
O=S(=O)(c1cccc(C(F)(F)F)c1)N1CCC(c2cc(-c3cccc4ccccc34)n[nH]2)CC1 | -6.1 | -6.1*
COc1ccc(-c2c(=O)n(OC)c3ccccc3[n+]2[O-])cc1OC | 0.65 | i
COc1cc2c(C(=O)N3CCN(c4cccc(Cl)c4)CC3)cn(CC(C)C)c(=O)c2cc1OC | nt | i
CCN(CC)C(=O)c1cn(CCC#N)nc1-c1ccc(F)cc1 | 0.11 | i
O=C(Cc1cccs1)N1CCN(c2ccc(F)cc2)CC1 | 1.2 | i
CCN(c1ccccc1)S(=O)(=O)c1cc(C(=O)Nc2cccc(Cl)c2)ccc1F | -8.1 | -8.1*
COc1ccccc1NC(=O)c1ccc2nc(-c3ccccc3)c(-c3ccccc3)nc2c1 | -7.1 | -7.1*
O=C(NCCNCc1ccc(F)cc1)c1ccco1 | 1.2 | i
COCCNC(=O)CSc1ccccc1C(=O)NCC1CCCCC1 | 0.1 | i
C(#Cc1ccccc1)CN1CCCCC1 | 6.3* | i
CN1/C(=C\C(=O)C[n+]2ccc3ccccc3c2)C(C)(C)c2ccccc21 | 1.2 | i
O=C(NCc1cn2ccsc2n1)c1cccc(C(F)(F)F)c1 | nt | i
CN(C(=O)C1CC1)C1CCS(=O)(=O)C1 (centres undefined) | 1.4 | i
CCOC(=O)N1CCC(N(CCN(C)C)C(=S)Nc2ccc(Oc3ccccc3)cc2)CC1 | 0.18 | i
CCn1c(=O)c([N+](=O)[O-])c(Cl)c2ccccc21 | -6.7 | -6.7*
O=C(N/N=C/c1cccs1)c1cnccn1 | nt | i
CCN(CC)CCNC(=O)c1ccc(NC(=O)c2cn(-c3ccc(F)cc3)nc2-c2cccc(OC)c2)cc1 | nt | i
COc1ccc(S(=O)(=O)N2CCc3ccccc32)cc1C(=O)O | nt | i
CC(C)CNC(=O)c1oc2ccccc2c1COc1ccccc1 | -6.4 | -6.4*
CCCc1cc(=O)[nH]c(SCC(=O)Nc2oc(C)c3c(C)n[nH]c(=O)c23)n1 | 0.5 | i
Cc1cc(S(=O)(=O)N2CCN=C2c2ccccc2)c(Cl)cc1Cl | 1.6 | i
CN(CC(=O)Nc1ccccc1-c1ccccc1)Cc1ccccc1Cl | -6.3 | -6.3*
CCc1cc(C(=O)c2ccc(Br)cc2)c(NC(=O)CN(CC)CC)s1 | -5.7 | -5.7*
Cc1nc2scc(-c3ccccc3)c2c(=O)n1N | 0.36 | i

Compound activity from PubChem BioAssay.
